{"source": "PubChem BioAssay", "note": "Values without a mark were called inactive. Calls of active or inactive are those of the source. Unless noted, no stated cut-off is given here; in the data, active means inhibition above about 44%; inactive means the rest."}
{"biological_target": "Steroidogenic factor 1 (Homo sapiens) (UniProt Q13285)", "sequence (Q13285 whole entry, looked up)": "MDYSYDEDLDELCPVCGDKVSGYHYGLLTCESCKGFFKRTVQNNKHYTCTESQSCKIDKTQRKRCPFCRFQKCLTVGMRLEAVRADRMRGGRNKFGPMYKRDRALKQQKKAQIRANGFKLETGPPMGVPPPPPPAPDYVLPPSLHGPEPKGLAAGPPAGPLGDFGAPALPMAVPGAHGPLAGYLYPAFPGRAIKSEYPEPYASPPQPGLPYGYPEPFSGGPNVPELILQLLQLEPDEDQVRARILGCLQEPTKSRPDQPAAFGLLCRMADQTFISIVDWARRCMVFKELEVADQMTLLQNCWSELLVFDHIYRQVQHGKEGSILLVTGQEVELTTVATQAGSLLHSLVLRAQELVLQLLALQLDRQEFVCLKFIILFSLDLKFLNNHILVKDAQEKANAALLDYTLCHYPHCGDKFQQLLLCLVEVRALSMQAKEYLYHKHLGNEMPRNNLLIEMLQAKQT", "assay": "inverse agonism at SF1 nuclear receptor – cell-based, luminescence, high throughput, counter-screen for LRH-1 inverse agonist project (AID 651614);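 further: cells cotransfected with StAR promoter reporter and SF1 expression vector; 0% = vehicle on cells with receptor and 100% = vehicle on cells lacking receptor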", "details": "cell-based SF1 luciferase reporter, at 3.6 µM, active compounds read high"}
{"smiles": "COc1ccc(NC(=O)CSc2nnc(-c3ccccn3)n2N)cc1Cl", "inhibition": "49.4% (active)"}
{"smiles": "CCOC(=O)c1c(C)[nH]c(C(=O)COC(=O)/C=C/c2ccc3c(c2)OCO3)c1C", "inhibition": "43.6% (active)"}
{"smiles": "CC(=O)Nc1cc(-c2cccc(N)c2)cn2c(-c3ccc(C(C)=O)cc3)cnc12", "inhibition": "36.5%"}
{"smiles": "CCCc1cc(=O)oc2cc3oc(C)c(C)c3cc12", "inhibition": "50.5% (active)"}
{"smiles": "COc1ccc(CCNC(=O)c2ccc(CSc3ccc(Cl)cc3)o2)cc1OC", "inhibition": "23.4%"}
{"smiles": "O=C(Nc1ccccn1)c1ccc([N+](=O)[O-])o1", "inhibition": "59.1% (active)"}
{"smiles": "Cn1c(=O)n(C)c2cc(NC(=O)CSc3nnc(-c4ccccc4O)n3-c3ccccc3)ccc21", "inhibition": "54.8% (active)"}
{"smiles": "O=C(COC(=O)Cn1[nH]c(=O)c2ccccc2c1=O)NNC(=O)c1ccc(Br)cc1", "inhibition": "35.8%"}
{"smiles": "COc1cc(C2c3cc4c(cc3OC(Nc3ccc(C(=O)O)cc3)C2C)OCO4)cc(OC)c1OC", "note": "(stereo not given)", "inhibition": "60.9% (active)"}
{"smiles": "c1ccc(-n2nnnc2-c2cccc3ccccc23)cc1", "inhibition": "62.6% (active)"}
{"smiles": "COc1ccc2nc(N3CCC(O)CC3)c(C#N)cc2c1", "inhibition": "44.9% (active)"}
{"smiles": "CCOCC(=O)Nc1ccc([N+](=O)[O-])cc1C", "inhibition": "57.7% (active)"}
{"smiles": "COc1ccc(NC(=O)CSC2=NCCN2)cc1", "inhibition": "15.1%"}
{"smiles": "O=C(Cn1nnc2ccccc2c1=O)Nc1ccc2c(c1)CCC2", "inhibition": "25.6%"}
{"smiles": "c1csc(CCNc2ncnc3sc4c(c23)CCC4)c1", "inhibition": "60.7% (active)"}
{"smiles": "Nc1ccc(Nc2ccncc2[N+](=O)[O-])cc1", "inhibition": "61.9% (active)"}
{"smiles": "CN(C)S(=O)(=O)c1cccc(C(=O)OCC(=O)Nc2ccc3c(c2)OCCO3)c1", "inhibition": "52.3% (active)"}
{"smiles": "Cn1c(=O)n(C)c2cc(NC(=O)CCl)ccc21", "inhibition": "61.5% (active)"}
{"smiles": "COc1cccc(NC(=O)c2oc3ccccc3c2NC(=O)C2CC2)c1", "inhibition": "47.1% (active)"}
{"smiles": "COc1cc(/C=N/Nc2snc(SC)c2C#N)ccc1O", "inhibition": "44.1% (active)"}
{"smiles": "CCC1(C)OC(=O)N2CCc3c(C)[nH]c4c(C)ccc(c34)C21C", "note": "(stereo not given)", "inhibition": "44.9% (active)"}
{"smiles": "CC(C(=O)N1CCCc2c1c(=O)oc1ccc(O)cc21)N1CCc2ccccc2C1", "note": "(stereo not given)", "inhibition": "32.4%"}
{"smiles": "O=C(O)/C=C/C(=O)Nc1ccccc1SC(F)(F)C(F)(F)C(F)(F)F", "inhibition": "45.5% (active)"}
{"smiles": "Cc1nc(C)c(-c2csc(Nc3cccnc3)n2)s1", "inhibition": "35.4%"}
{"smiles": "CC(C)c1cc(NC(=O)CCl)on1", "inhibition": "51.9% (active)"}
{"smiles": "Cc1cc2ncn(/N=C/c3ccc([N+](=O)[O-])o3)c2cc1C", "inhibition": "68.2% (active)"}
{"smiles": "Cc1ccc2[nH]c3c(c2c1)CCN1C(=O)OC(C)(C)C31C", "note": "(stereo not given)", "inhibition": "49% (active)"}
{"smiles": "O=[N+]([O-])c1cc2ncccc2c2ncccc12", "inhibition": "53.1% (active)"}
{"smiles": "Cc1c(NC(=O)c2cc(-c3cccs3)nc3ccccc23)c(=O)n(-c2ccccc2)n1C", "inhibition": "18%"}
{"smiles": "Cc1cccc(CSC(Nc2ccc(F)cc2)=C(C#N)C#N)c1", "inhibition": "29.4%"}
{"smiles": "Cc1cc(-c2nn3c(-c4ccccc4)nnc3s2)c2ccccc2n1", "inhibition": "22.6%"}
{"smiles": "CCc1cc(=O)oc2c(C)c(OCC(=O)NCCN3CCOCC3)ccc12", "inhibition": "30.7%"}
{"smiles": "Cc1ccc(NC(=O)COC(=O)c2cc(=O)c3ccccc3o2)c(Br)c1", "inhibition": "51.1% (active)"}
{"smiles": "COc1cc(/C=N/NC(N)=S)ccc1OCC(=O)Nc1ccc(C)cc1", "inhibition": "60% (active)"}
{"smiles": "CC1=[N+](C)c2c(ccc3cccnc23)C1(C)C", "inhibition": "58.7% (active)"}
{"smiles": "O=C(COC(=O)c1ccc[n+]([O-])c1)Nc1ccc([N+](=O)[O-])cc1Cl", "inhibition": "56.2% (active)"}
{"smiles": "CCOc1ccc(CCNC(=O)COC(=O)c2cc(S(=O)(=O)N3CCOCC3)ccc2F)cc1OCC", "inhibition": "57.1% (active)"}
{"smiles": "CCOc1ccc(NC(=O)COC(=O)C2CCC(=O)N2)c([N+](=O)[O-])c1", "note": "(stereo not given)", "inhibition": "43.6% (active)"}
{"smiles": "COc1cccc(NC(=O)N(C)C[C@H]2Oc3cc(C#Cc4ccncc4)ccc3S(=O)(=O)N([C@H](C)CO)C[C@H]2C)c1", "inhibition": "44.8% (active)"}
{"smiles": "c1ccc(-c2nc(N3CCCCCC3)c3ccccc3n2)nc1", "inhibition": "74.8% (active)"}
{"test_system": "not listed separately", "assay": "compounds suppressing VP16-driven luciferase signal – cell-based, luminescence, high throughput, counter-screen for LRH-1 inverse agonist project (AID 651615; in the data active means inhibition above about 33%)", "details": "Gal4-VP16 luciferase reporter cells, at 3.6 µM, active compounds read high"}
{"smiles": "COc1ccc(NC(=O)CSc2nnc(-c3ccccn3)n2N)cc1Cl", "inhibition": "2.01%"}
{"smiles": "CCOC(=O)c1c(C)[nH]c(C(=O)COC(=O)/C=C/c2ccc3c(c2)OCO3)c1C", "inhibition": "7.82%"}
{"smiles": "CC(=O)Nc1cc(-c2cccc(N)c2)cn2c(-c3ccc(C(C)=O)cc3)cnc12", "inhibition": "-13.4%"}
{"smiles": "CCCc1cc(=O)oc2cc3oc(C)c(C)c3cc12", "inhibition": "-5.27%"}
{"smiles": "COc1ccc(CCNC(=O)c2ccc(CSc3ccc(Cl)cc3)o2)cc1OC", "inhibition": "30.3%"}
{"smiles": "O=C(Nc1ccccn1)c1ccc([N+](=O)[O-])o1", "inhibition": "-16.1%"}
{"smiles": "Cn1c(=O)n(C)c2cc(NC(=O)CSc3nnc(-c4ccccc4O)n3-c3ccccc3)ccc21", "inhibition": "-42.1%"}
{"smiles": "O=C(COC(=O)Cn1[nH]c(=O)c2ccccc2c1=O)NNC(=O)c1ccc(Br)cc1", "inhibition": "-7.59%"}
{"smiles": "COc1cc(C2c3cc4c(cc3OC(Nc3ccc(C(=O)O)cc3)C2C)OCO4)cc(OC)c1OC", "note": "(stereo not given)", "inhibition": "26.4%"}
{"smiles": "c1ccc(-n2nnnc2-c2cccc3ccccc23)cc1", "inhibition": "23%"}
{"smiles": "COc1ccc2nc(N3CCC(O)CC3)c(C#N)cc2c1", "inhibition": "-30.6%"}
{"smiles": "CCOCC(=O)Nc1ccc([N+](=O)[O-])cc1C", "inhibition": "4.94%"}
{"smiles": "COc1ccc(NC(=O)CSC2=NCCN2)cc1", "inhibition": "-3.5%"}
{"smiles": "O=C(Cn1nnc2ccccc2c1=O)Nc1ccc2c(c1)CCC2", "inhibition": "0.93%"}
{"smiles": "c1csc(CCNc2ncnc3sc4c(c23)CCC4)c1", "inhibition": "48.9% (active)"}
{"smiles": "Nc1ccc(Nc2ccncc2[N+](=O)[O-])cc1", "inhibition": "15.7%"}
{"smiles": "CN(C)S(=O)(=O)c1cccc(C(=O)OCC(=O)Nc2ccc3c(c2)OCCO3)c1", "inhibition": "10.7%"}
{"smiles": "Cn1c(=O)n(C)c2cc(NC(=O)CCl)ccc21", "inhibition": "-101%"}
{"smiles": "COc1cccc(NC(=O)c2oc3ccccc3c2NC(=O)C2CC2)c1", "inhibition": "-8.83%"}
{"smiles": "COc1cc(/C=N/Nc2snc(SC)c2C#N)ccc1O", "inhibition": "-90.8%"}
{"smiles": "CCC1(C)OC(=O)N2CCc3c(C)[nH]c4c(C)ccc(c34)C21C", "note": "(stereo not given)", "inhibition": "12.7%"}
{"smiles": "CC(C(=O)N1CCCc2c1c(=O)oc1ccc(O)cc21)N1CCc2ccccc2C1", "note": "(stereo not given)", "inhibition": "-3.51%"}
{"smiles": "O=C(O)/C=C/C(=O)Nc1ccccc1SC(F)(F)C(F)(F)C(F)(F)F", "inhibition": "6.88%"}
{"smiles": "Cc1nc(C)c(-c2csc(Nc3cccnc3)n2)s1", "inhibition": "-47.9%"}
{"smiles": "CC(C)c1cc(NC(=O)CCl)on1", "inhibition": "-11.4%"}
{"smiles": "Cc1cc2ncn(/N=C/c3ccc([N+](=O)[O-])o3)c2cc1C", "inhibition": "-19.6%"}
{"smiles": "Cc1ccc2[nH]c3c(c2c1)CCN1C(=O)OC(C)(C)C31C", "note": "(stereo not given)", "inhibition": "-1.39%"}
{"smiles": "O=[N+]([O-])c1cc2ncccc2c2ncccc12", "inhibition": "-8.8%"}
{"smiles": "Cc1c(NC(=O)c2cc(-c3cccs3)nc3ccccc23)c(=O)n(-c2ccccc2)n1C", "inhibition": "2.7%"}
{"smiles": "Cc1cccc(CSC(Nc2ccc(F)cc2)=C(C#N)C#N)c1", "inhibition": "17.7%"}
{"smiles": "Cc1cc(-c2nn3c(-c4ccccc4)nnc3s2)c2ccccc2n1", "inhibition": "-31.6%"}
{"smiles": "CCc1cc(=O)oc2c(C)c(OCC(=O)NCCN3CCOCC3)ccc12", "inhibition": "-8.24%"}
{"smiles": "Cc1ccc(NC(=O)COC(=O)c2cc(=O)c3ccccc3o2)c(Br)c1", "inhibition": "2.1%"}
{"smiles": "COc1cc(/C=N/NC(N)=S)ccc1OCC(=O)Nc1ccc(C)cc1", "inhibition": "-1.66%"}
{"smiles": "CC1=[N+](C)c2c(ccc3cccnc23)C1(C)C", "inhibition": "29.2%"}
{"smiles": "O=C(COC(=O)c1ccc[n+]([O-])c1)Nc1ccc([N+](=O)[O-])cc1Cl", "inhibition": "1.26%"}
{"smiles": "CCOc1ccc(CCNC(=O)COC(=O)c2cc(S(=O)(=O)N3CCOCC3)ccc2F)cc1OCC", "inhibition": "-4.44%"}
{"smiles": "CCOc1ccc(NC(=O)COC(=O)C2CCC(=O)N2)c([N+](=O)[O-])c1", "note": "(stereo not given)", "inhibition": "-7.9%"}
{"smiles": "COc1cccc(NC(=O)N(C)C[C@H]2Oc3cc(C#Cc4ccncc4)ccc3S(=O)(=O)N([C@H](C)CO)C[C@H]2C)c1", "inhibition": "-37%"}
{"smiles": "c1ccc(-c2nc(N3CCCCCC3)c3ccccc3n2)nc1", "inhibition": "39.3% (active)"}
